40 compounds from PubChem BioAssay can be followed below.

Values without a mark were called inactive. How the calls were made is not given here.

The target in this experiment is Pantothenate synthetase (Mycobacterium tuberculosis (strain ATCC 25618 / H37Rv)) (UniProt P9WIL5). The experiment is described as follows: Recombinant Mtb pantothenate synthetase (PanC) inhibitors, coupled enzyme, confirmatory (AID 375).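 Further: 0% = full reaction with vehicle and 100% = no enzyme background.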 Particulars: coupled enzyme assay; at 10 µM, hits give high values.
Sequence of Pantothenate synthetase (Mycobacterium tuberculosis (strain ATCC 25618 / H37Rv)) (P9WIL5 whole entry, looked up): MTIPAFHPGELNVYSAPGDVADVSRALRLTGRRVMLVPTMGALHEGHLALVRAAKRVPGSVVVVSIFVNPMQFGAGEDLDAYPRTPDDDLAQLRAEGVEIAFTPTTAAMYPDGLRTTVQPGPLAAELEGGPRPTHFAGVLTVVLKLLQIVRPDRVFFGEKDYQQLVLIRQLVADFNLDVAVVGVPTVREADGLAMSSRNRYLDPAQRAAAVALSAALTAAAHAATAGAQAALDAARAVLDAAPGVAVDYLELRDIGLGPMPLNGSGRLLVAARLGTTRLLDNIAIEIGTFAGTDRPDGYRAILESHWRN
On to `CC1C=CC(C)C(C(=O)O)C1C(=O)O` (stereo not given), for which the inhibition (usually the percentage by which the read-out fell short of the control) is 0%.
Then `NS(=O)(=O)c1ccc(NC(=O)N[C@@H](Cc2ccccc2)C(=O)O)cc1`, with 0%; and `Clc1ccc(-n2ncc3c(NCCCn4ccnc4)ncnc32)cc1`, with 0%.
The value for `CN(C)CCN1C(=O)C(O)=C(C(=O)c2cc3ccccc3o2)C1c1ccc(N(C)C)cc1` (stereo not given) was 0%; that for `COC(=O)C1=C(C)OC(N)=C(C#N)C1c1ccccc1` (stereo not given) was 0%.
Then `O=C(Nc1nnc(COc2ccc(F)cc2)s1)c1cccs1`, with 5%.
In the case of `COc1ccc(-c2nnc(SCC#N)o2)cc1`, the inhibition is 0%.
Then `Nc1ccc(Sc2nnnn2-c2ccccc2)c(Cl)c1`, with 6%; and `O=C(Cc1c[nH]c2ccccc12)N1CCc2ccccc21`, with 3%.
Then `CCOC(=O)c1[nH]c2cc(OC)c(OC)cc2c1NC(=O)C(C)N1CCN(Cc2ccccc2)CC1` (stereo not given), with 1%; and `Cc1c(/C(O)=C2/C(=O)C(=O)N(CCN3CCOCC3)C2c2cccnc2)cnn1-c1ccccc1` (stereo not given), with 1%; and `COc1ccccc1NC1=C(C)C(=O)CC1`, with 0%.
The value for `O=C1NC(=O)C2(CCC(C(=O)O)C2)N1` (stereo not given) was 11%; that for `Cc1c(NC(=O)C(C)Oc2ncnc3ccccc23)c(=O)n(-c2ccccc2)n1C` (stereo not given) was 0%; that for `O=C1CCc2cc(S(=O)(=O)N3CCC(C(=O)Nc4nccs4)CC3)ccc2N1` was 4%.
Consider `COc1ccc(C)cc1NC(=O)CCN1CCCC1`, for which the inhibition is 0%.
On to `CCCCC(CC)C(=O)Nc1ccccc1C#N` (stereo not given), for which the inhibition was 0%.
Turning to `CCOC(=O)c1sc(NC(=O)CSc2nnc(-c3ccco3)n2CC)c(C(=O)OCC)c1C`, the inhibition was 0%.
With `COc1ccc(NC(=O)c2cc(C(C)C)on2)c(OC)c1`, the inhibition was 0%.
As for `COCCNS(=O)(=O)c1cc(F)ccc1OC`, the inhibition is 0%.
Then `Cc1ccc2oc(=O)c3cnn(CC(=O)NCCC(C)C)c3c2c1`, with 0%; and `CC(C(=O)N1CCOCC1)N1c2cccc3cccc(c23)S1(=O)=O` (stereo not given), with 8%; and `Cc1cccc(-c2nnc(SCC#N)n2-c2cccc(Cl)c2)c1`, with 0%.
Then `Cc1c(C)c2cc(Cl)c(O)c(CN3CCCCC3)c2oc1=O`, with 1%; and `Cc1cc2c(cc(C(=O)OCC(=O)NCc3cccs3)n2C(C)C)o1`, with 0%; and `CN(C)c1ccc(/C=C/C(O)=C2/C(=O)N(C)C3(C)CC2c2ccccc2O3)cc1` (stereo not given), with 0%.
Then `COc1cccc(C2CC(=O)Nc3c2c(=O)n(C)c(=O)n3C)c1OC` (stereo not given), with 6%; and `CN(C)S(=O)(=O)N1CCN(c2cccc(Cl)c2)CC1`, with 0%; and `CCOC(=O)c1sc(C)c2c(=O)n(CC)nnc12`, with 0%.
Turning to `O=C(Cn1c(NCCO)nc2ccccc21)c1ccccc1`, the inhibition was 6%.
Then `CCOC(=O)C1C(=O)N(C(=O)c2ccc(OC)cc2)CC1c1ccccc1` (stereo not given), with 0%.
Then `COC(=O)Cn1ncc2c(C)n(Cc3ccccc3)c(C)c2c1=O`, with 2%; and `Cc1cc(C(F)(F)F)nn1Cc1ccc(C(=O)NCc2ccco2)o1`, with 0%; and `O=C1CC2CS(=O)(=O)CC2N1c1ccc(Oc2ccccc2)cc1` (stereo not given), with 0%.
The value for `CCC(c1c(C)n(C)n(-c2ccccc2)c1=O)c1c(C)n(C)n(-c2ccccc2)c1=O` was 1%.
For `CC(=O)Nc1ccccc1OCC(=O)c1cc(C)n(Cc2cccs2)c1C`, the inhibition was 0%.
The value for `CC(=O)NCCn1ccc2ccccc21` was 0%.
The value for `CC1(C)CC(=O)C2=C(C1)N(CC1CCCO1)C(=O)C2(O)C(F)(F)F` (stereo not given) was 0%; that for `Cc1onc(-c2ccccc2Cl)c1C(=O)Nc1cccnc1` was 5%.
The value for `COc1ccc(-c2cc(C(F)(F)F)nc(SCC(=O)NCc3ccco3)n2)cc1OC` was 3%.
